Test [1] is described as follows: qHTS assay to identify small molecule agonists of the peroxisome proliferator-activated receptor delta (PPARd) signaling pathway - cell viability counter screen (AID 743211). Note: nearly all actives have a fitted effect of over 55% in size. Note: potency is the fitted concentration of half-maximal effect. A digest of the protocol: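 qHTS cell viability: PPARd-bla HEK293H; 17 h cpd, 37C; CellTiter-Glo, luminescence at 30 min RT.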
For orientation: Quantitative high-throughput screening tests each substance at several concentrations.

Test [2] has as its target Peroxisome proliferator-activated receptor delta (Homo sapiens) (UniProt Q03181). As to the kind of experiment: qHTS assay to identify small molecule agonists of the peroxisome proliferator-activated receptor delta (PPARd) signaling pathway (AID 743212; calls by dose curve). A digest of the protocol: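 A PPARd-bla HEK293H line with beta-lactamase under an Upstream Activator Sequence is treated with compounds at 37 C. Substrate loading for 2 h at room temperature precedes the fluorescence measurement.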

The target in test [3] is Bile acid receptor (Homo sapiens) (UniProt Q96RI1). Nature of the test: qHTS assay to identify small molecule antagonists of the farnesoid-X-receptor (FXR) signaling pathway (AID 743217; active = well fitted inhibition curve with a large enough effect in the signal ratio in the repeat runs, not every such curve was filed as active; the % refers to the signal ratio; note: potency is the fitted concentration of half-maximal effect). The procedure, abridged:
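In this cell-based antagonist screen, inhibition of CDCA-driven (50 uM final) UAS-beta-lactamase expression in HEK 293T cells was measured by FRET fluorescence following 16 h compound exposure at 37 °C.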

Test [4] is described as follows: qHTS assay to identify small molecule agonists of the farnesoid-X-receptor (FXR) signaling pathway - cell viability counter screen (AID 743218). Note: nearly all actives have a fitted effect of over 45% in size. Note: potency is the fitted concentration of half-maximal effect. The procedure, abridged:
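After 16 h at 37 C with test compounds, FXR-bla HEK 293T cells were given LiveBLAzer B/G substrate for 2 h at RT and then CellTiter-Glo; luminescence was taken after 30 min.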

A short description of test [5]: qHTS assay to identify small molecule antagonists of the farnesoid-X-receptor (FXR) signaling pathway - cell viability counter screen (AID 743221; active = well fitted cell-killing curve with a large enough effect in the repeat runs, not every such curve was filed as active; note: nearly all actives have a fitted effect of over 50% in size; note: potency is the fitted concentration of half-maximal effect). The procedure, abridged: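 After a 5 h settling period, FXR-bla HEK 293T cells receive compound and chenodeoxycholic acid (50 uM final) and incubate 16 h at 37 C; CellTiter-Glo luminescence, read after 30 min at room temperature, reports cell viability.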

The target of test [6] is Vitamin D3 receptor (Homo sapiens) (UniProt P11473). As to the kind of experiment: qHTS assay to identify small molecule antagonists of the vitamin D receptor (VDR) signaling pathway (AID 743223; active = well fitted inhibition curve with a large enough effect in the signal ratio in the repeat runs, not every such curve was filed as active; the % refers to the signal ratio; note: potency is the fitted concentration of half-maximal effect). A digest of the protocol:
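Reporter line VDR-bla; stimulus 1alpha,25-(OH)2 vitamin D3, 3 nM final; compound co-addition, 16 h 37C/5% CO2; LiveBLAzer B/G substrate 2 h RT; fluorescence intensity.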

Test [7] has the same target. Nature of the test: qHTS assay to identify small molecule agonists of the vitamin D receptor (VDR) signaling pathway (AID 743222; calls by dose curve). A digest of the protocol:
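VDR-bla cells were seeded, left 4 h, treated with compounds in DMSO for 16 h, incubated 2 h at RT with B/G FRET substrate, and read for fluorescence.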

Test [8] in a line: qHTS assay to identify small molecule antagonists of the peroxisome proliferator-activated receptor delta (PPARd) signaling pathway - cell viability counter screen (AID 743213). Note: nearly all actives have a fitted effect of over 50% in size. Note: potency is the fitted concentration of half-maximal effect. The procedure, abridged:
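Luminescence from CellTiter-Glo, added after the bla read and incubated 30 min at room temperature, gives viability of HEK293H PPARd-bla cells exposed to compounds for 17 h at 37 C with 300 nM L165041.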

Test [9] has as its target Peroxisome proliferator-activated receptor delta (Homo sapiens) (UniProt Q03181). As to the kind of experiment: qHTS assay to identify small molecule antagonists of the peroxisome proliferator-activated receptor delta (PPARd) signaling pathway (AID 743215; active = well fitted inhibition curve with a large enough effect in the signal ratio in the repeat runs, not every such curve was filed as active; the % refers to the signal ratio;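 note: cells stimulated with agonist L165041 at 300 nM final during compound exposure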; note: potency is the fitted concentration of half-maximal effect). A digest of the protocol:
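With L165041 present at 300 nM final, compounds were incubated 17 h at 37 C on PPARd UAS-bla HEK293H cells. A FRET-based beta-lactamase substrate was then applied for 2 h at room temperature and fluorescence intensity recorded.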

Test [10] has as its target Bile acid receptor (Homo sapiens) (UniProt Q96RI1). Nature of the test: qHTS assay to identify small molecule agonists of the farnesoid-X-receptor (FXR) signaling pathway (AID 743220; active = well fitted activation curve with a large enough effect in the signal ratio in the repeat runs, not every such curve was filed as active; the % refers to the signal ratio). The procedure, abridged:
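Beta-lactamase reporter under UAS control in GeneBLAzer FXR HEK 293T cells (5000/well) measured with LiveBLAzer FRET substrate after 2 h at room temperature. Compound exposure lasted 16 h at 37C.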

“And” between values parts separate entries of the source, which are not always exact repeats. Equal values may be shown once. Inconclusive results are not listed. Where a structure was tested more than once in an assay, its records may differ in their call. The source made the active and inactive calls. Unless noted, calls come from the whole dose curve; as a rule, active = well fitted curve in the direction sought with a large enough effect in the repeat runs; inconclusive = weak or mixed curves; inactive = no such curve, though single readings can be large; an effect the other way counts as inactive or inconclusive.

Sequence of Peroxisome proliferator-activated receptor delta (Homo sapiens) (Q03181 whole entry, looked up): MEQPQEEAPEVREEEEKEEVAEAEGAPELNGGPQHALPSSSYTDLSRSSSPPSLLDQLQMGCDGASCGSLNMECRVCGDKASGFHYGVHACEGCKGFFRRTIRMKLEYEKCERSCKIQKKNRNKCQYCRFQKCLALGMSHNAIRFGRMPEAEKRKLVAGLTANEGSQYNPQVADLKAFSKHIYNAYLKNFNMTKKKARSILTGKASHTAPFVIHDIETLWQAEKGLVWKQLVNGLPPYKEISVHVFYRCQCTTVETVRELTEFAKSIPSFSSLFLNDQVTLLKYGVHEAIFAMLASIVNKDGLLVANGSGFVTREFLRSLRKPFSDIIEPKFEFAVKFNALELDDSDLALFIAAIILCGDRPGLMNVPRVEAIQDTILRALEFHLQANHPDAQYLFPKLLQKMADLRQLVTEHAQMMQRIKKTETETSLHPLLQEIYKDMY
Sequence of Bile acid receptor (Homo sapiens) (Q96RI1 whole entry, looked up): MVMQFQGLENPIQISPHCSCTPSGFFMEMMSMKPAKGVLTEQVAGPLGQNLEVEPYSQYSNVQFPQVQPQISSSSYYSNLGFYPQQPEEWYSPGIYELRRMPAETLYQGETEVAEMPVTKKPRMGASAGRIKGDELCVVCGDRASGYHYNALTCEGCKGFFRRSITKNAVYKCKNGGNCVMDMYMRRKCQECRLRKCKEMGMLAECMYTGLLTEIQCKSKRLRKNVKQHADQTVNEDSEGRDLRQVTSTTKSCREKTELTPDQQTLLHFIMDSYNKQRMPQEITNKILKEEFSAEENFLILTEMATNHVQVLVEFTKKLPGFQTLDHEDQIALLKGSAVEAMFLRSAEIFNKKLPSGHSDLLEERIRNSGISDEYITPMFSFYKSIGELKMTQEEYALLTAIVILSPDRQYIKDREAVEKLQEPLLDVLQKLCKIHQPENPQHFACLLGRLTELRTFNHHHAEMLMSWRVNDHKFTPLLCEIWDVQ
Sequence of Vitamin D3 receptor (Homo sapiens) (P11473 whole entry, looked up): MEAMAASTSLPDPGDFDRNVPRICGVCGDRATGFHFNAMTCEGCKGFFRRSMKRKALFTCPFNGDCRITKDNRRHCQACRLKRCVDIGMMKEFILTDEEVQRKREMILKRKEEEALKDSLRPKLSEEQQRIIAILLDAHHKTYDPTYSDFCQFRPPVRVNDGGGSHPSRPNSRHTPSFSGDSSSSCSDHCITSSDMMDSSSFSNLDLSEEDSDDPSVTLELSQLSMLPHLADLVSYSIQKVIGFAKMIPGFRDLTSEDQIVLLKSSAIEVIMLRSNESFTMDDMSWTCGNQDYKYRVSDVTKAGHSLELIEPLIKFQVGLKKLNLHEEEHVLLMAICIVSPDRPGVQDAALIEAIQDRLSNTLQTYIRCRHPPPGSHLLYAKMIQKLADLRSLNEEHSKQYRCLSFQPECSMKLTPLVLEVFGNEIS

On to `C=C[C@](C)(O)CC[C@@H]1[C@@]2(C)CCCC(C)(C)[C@@H]2CC[C@@]1(C)O`, for which the Potency in test [1] was 54.9 µM (active); in [3] it was 49 µM (active). In addition, the outcome in test [2] was inactive.
Turning to `Cc1c(C(=O)O)cccc1[N+](=O)[O-]`, the Potency entry in test [1], in test [3], in test [4], in [5] and in test [6] was “inactive” in each case. The compound was classed as inactive in test [2].
Regarding `C1CC(COCC2CO2)CCC1COCC1CO1` (stereo not drawn), the Potency entry in [1], in test [3], in test [4] and in test [7] was “inactive” throughout. In addition, the outcome in test [2] was inactive.
Turning to `C(=C/c1ccccc1)/c1ccccc1`, the Potency result in [1], in test [8], in [9], in [3], in test [4] and in test [5] was “inactive” throughout. Moreover, the Potency result in test [7] and in test [6] was “inactive” each time. For the same compound, the outcome in [2] was inactive.
On to `CC(C)(C)CC(C)(C)c1ccccc1O`, for which the Potency in [1] was 43.9 µM (active); in test [8], 39.1 µM (active); in test [5], 43.9 µM (active); in [6], 43.9 µM (active). The call in test [2] was inactive. For the same compound, in test [7], the Potency entry was “inactive”.
As for `CCCCCCCC/C=C\CCCCCCCC(=O)OCCOC(=O)CCCCCCC/C=C\CCCCCCCC`, the Potency entry in [1], in test [8], in test [9], in test [3], in test [5] and in test [7] was “inactive” throughout. Further, in test [6], the Potency entry is “inactive”. The compound was classed as inactive in test [2].
Consider `C=CC(C)(CCC=C(C)C)OC(=O)/C=C/c1ccccc1` (stereo not drawn), for which the Potency result in test [1], in test [3], in [4] and in test [6] was “inactive” in each case. For the same compound, the outcome in [2] was inactive.
For `CCCCC(CC)COC(=O)c1ccc(O)cc1` (stereo not drawn), the Potency was 38.8 µM (active) in test [1]; 34.5 µM (active) and 38.9 µM (active) in test [8]; 48.8 µM (active) in test [5]. Further, the compound was called inactive in test [2]. Moreover, the Potency result in test [10] and in test [7] was “inactive” throughout.
With `Nc1cc(Cl)c([N+](=O)[O-])cc1O`, the Potency entry in test [1], in [9], in test [3], in [4], in test [5] and in test [7] was “inactive” each time. Moreover, the Potency entry in [6] is “inactive”. In test [2], the call was inactive.
For the compound `CCN(CC)CCNc1ccc(CO)c2sc3ccccc3c(=O)c12`, the Potency in test [1] was 18.8 µM (active); in test [8], 13.3 µM (active); in [9], 23.7 µM (active); in test [4], 13.3 µM (active). Also, in [2], the compound was classed as inactive. In addition, the Potency entry in [7] is “inactive”.
In the case of `CCOC(=O)COc1ccc(C)cc1`, the Potency result in test [1], in [8], in test [3], in test [4], in test [10] and in test [5] was “inactive” throughout. In addition, the Potency result in [6] is “inactive”.
As for `[O]=[Zr]`, the Potency result in test [1], in test [8], in [3], in test [4] and in test [5] was “inactive” throughout.
On to `CCCCCCCCCCCCCC[n+]1ccccc1`, for which the Potency is 24.5 µM (active) in test [1], 24.5 µM (active) in test [8], 54.9 µM (active) in test [5] and 43.6 µM (active) in [6].
Turning to `COc1cc(C=C2CCC/C(=C\c3ccc(O)c(OC)c3)C2=O)ccc1O`, the Potency in test [1] is 29.8 µM (active); in test [8] it was 33.5 µM (active); in test [4], 21.1 µM (active); in test [5], 23.7 µM (active).
Turning to `CC(CN(C)C)CN1c2ccccc2CCc2ccccc21` (stereo not drawn), the Potency in test [1] is 26.6 µM (active); in [4], 8.41 µM (active). The Potency entry in [9], in test [3], in test [7] and in test [6] was “inactive” throughout.
Take `CN1[C@@H]2CC[C@@H]1CC(OC(=O)C(CO)c1ccccc1)C2` (stereo partly drawn): the Potency entry in [1], in test [8], in [4] and in test [5] was “inactive” throughout.
Turning to `CC(COC(=O)c1ccccc1)OC(=O)c1ccccc1` (stereo not drawn), the Potency result in [1], in test [8], in test [5] and in [6] was “inactive” throughout.
As for `O=C1c2c(O)ccc(O)c2C(=O)c2c(NCCNCCO)ccc(NCCNCCO)c21`, the results for the Potency in test [1] and in test [3] were 29.8 µM (active) and 26.6 µM (active), respectively. Also, the Potency result in test [8], in test [10] and in test [5] was “inactive” throughout.
Turning to `NC1(c2ccc(-c3nc4ccn5c(=O)[nH]nc5c4cc3-c3ccccc3)cc2)CCC1`, the Potency is 26.6 µM (active) in test [1], 15 µM (active) in test [8], 26.6 µM (active) in test [4] and 33.5 µM (active) in test [5].
As for `CCN=C1C=CC(=C(c2ccc(N(CC)CC)cc2)c2ccc(N(CC)CC)cc2)c2ccccc21`, the Potency was 3.87 µM (active) in test [1], 12.2 µM (active) in test [8] and 6.88 µM (active) in test [4].
In the case of `S=C(SSSSSSC(=S)N1CCCCC1)N1CCCCC1`, the Potency in [1] was 0.108 µM (active); in [8] it was 0.382 µM (active). Also, the Potency result in [10] and in test [6] was “inactive” in each case.
For `O=C(Nc1ccc(Cl)c(Cl)c1)c1cc(Cl)cc(Cl)c1O`, the Potency in test [1] is 5.49 µM (active); in [8], 11 µM (active); in test [4] it was 3.89 µM (active); in test [5] it was 13.8 µM (active).
In the case of `COCC(=O)O[C@]1(CCN(C)CCCc2nc3ccccc3[nH]2)CCc2cc(F)ccc2[C@@H]1C(C)C`, the Potency in test [1] was 11.9 µM (active); in test [8], 16.8 µM (active); in [4], 11.9 µM (active); in [5], 23.7 µM (active).
Consider `CN(C)CCCN1c2ccccc2CCc2ccccc21`, for which the Potency in [1] is 30.9 µM (active); in test [8], 24.5 µM (active) and 26.6 µM (active); in test [4], 19.5 µM (active) and inactive.
Take `O=C1C=CC(=O)N1c1ccccc1`: the Potency in test [1] was 15.5 µM (active); in test [8] it was 15.5 µM (active); in test [3] it was 54.9 µM (active); in test [4] it was 49 µM (active); in test [6], 12.3 µM (active).
On to `CCCCCCCCCCCCOC(=O)c1cc(O)c(O)c(O)c1`, for which the Potency in test [1] is 34.5 µM (active) and 43.6 µM (active); in [8], 34.5 µM (active) and 54.9 µM (active); in test [3], 54.9 µM (active); in test [4], 43.5 µM (active); in test [5], 38.7 µM (active) and 19.5 µM (active).
For `Cc1cc2c(C(C)C)c(O)c(O)c(C=O)c2c(O)c1-c1c(C)cc2c(C(C)C)c(O)c(O)c(C=O)c2c1O`, the Potency was 9.44 µM (active) in [1], 18.8 µM (active) in test [9] and 10.6 µM (active) in test [4].
`Cc1cccc(C)c1NC(=O)CN1CCN(CCCC(c2ccc(F)cc2)c2ccc(F)cc2)CC1`: the Potency in test [1] was 18.8 µM (active); in [8], 21.1 µM (active); in test [4], 26.6 µM (active); in test [5], 29.8 µM (active).
For `NCCCC(O)(P(=O)(O)O)P(=O)(O)O`, the Potency entry in test [1], in test [8], in [4], in [7] and in test [6] was “inactive” throughout.
Consider `CCCCCCCC/C=C\CCCCCCCC(=O)N(C)CC(=O)O`, for which the Potency in test [1] was 38.9 µM (active); in test [8], 12.3 µM (active); in test [4], 38.9 µM (active); in test [5], 54.9 µM (active).
As for `C=CC(=O)OCCOCC(CC)(COCCOC(=O)C=C)COCCOC(=O)C=C`, the Potency in test [1] was 51 µM (active); in [8], 36.1 µM (active); in test [4] it was 51 µM (active).
As to `CSc1c(Cl)c(Cl)c(Cl)c(Cl)c1Cl`, the Potency in test [1] is 54.6 µM (active). Besides, the Potency entry in test [8], in [10], in test [5], in test [7] and in test [6] was “inactive” throughout.
In the case of `CCN(CC)CCOc1ccc(C(O)(Cc2ccc(Cl)cc2)c2ccc(C)cc2)cc1` (stereo not drawn), the Potency in test [1] was 10.6 µM (active); in [8], 13.3 µM (active); in [9], 29.8 µM (active); in test [4] it was 13.3 µM (active). In [10], the Potency result was “inactive”.

Values taken from PubChem BioAssay (Tox21).
